Sampled rows, rich in hits. Any-hit rate of the full collection: about 10%.
Gal4-VP16 FLuc = VP16 counterscreen qHTS for inhibitors of ROR gamma transcriptional activity; hit rate 3.5% among 310,000; AID 2546, 2010; Drosophila S2 Gal4-VP16 UAS-luciferase, luminescence, 20 h; Potency, µM (top dose mostly 53.6 µM), without a hit: at the highest dose activity, negative = inhibition, hits mostly inhibitors;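 also: Gal4-VP16 expression switched on by copper sulfate through the metallothionein promoter; % is scaled to controls: 0 for no effect and ±100 for the full control effect; nearly all actives have a fitted effect of over 50% in size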
SW480 rerep = A quantitative high throughput screen for small molecules that induce DNA re-replication in SW480 colon adenocarcinoma cells; SW480 DNA re-replication, Hoechst DNA content imaging, 48 h; hit rate 1.8% among 340,000; AID 624297, 2012; Potency, µM (titrated, usually from 46.1 µM), for the others: top-dose re-replication activation, actives largely listed as activators; also: % of control where 0% means no effect; nearly all actives have a fitted effect of over 55% in size
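Per well, 250 cells were exposed to pinned compound for 48 hr. Nuclear DNA was visualised with Hoechst (40 min, 37 C) and total object intensity recorded by fluorescence scanning.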
MCF10A rereplic = A quantitative high throughput screen for small molecules that induce DNA re-replication in MCF 10a normal breast cells; Potency, µM (doses to about 46.1 µM), inactives show top-dose activity, positive = re-replication, most hits filed as activators; MCF 10A DNA re-replication, Hoechst nuclear intensity, 48 h; hit rate 2.9% among 350,000; AID 624296, 2012; also: % of control where 0% means no effect; nearly all actives have a fitted effect of over 50% in size
RORg inh = qHTS for inhibitors of ROR gamma transcriptional activity. Nuclear receptor ROR-gamma (Mus musculus), P51450. Drosophila S2 Gal4-RORgamma UAS-luciferase reporter, 20 h. Potency, µM (series often up to 53.6 µM), inactives show at the highest dose activity change, negative = inhibition, most hits filed as inhibitors. hit rate 5.4% among 310,000. AID 2551, 2010; also: % is scaled to controls: 0 for no effect and ±100 for the full control effect; nearly all actives have a fitted effect of over 60% in size
Target sequence (P51450 whole entry, looked up, the tested form may be a part): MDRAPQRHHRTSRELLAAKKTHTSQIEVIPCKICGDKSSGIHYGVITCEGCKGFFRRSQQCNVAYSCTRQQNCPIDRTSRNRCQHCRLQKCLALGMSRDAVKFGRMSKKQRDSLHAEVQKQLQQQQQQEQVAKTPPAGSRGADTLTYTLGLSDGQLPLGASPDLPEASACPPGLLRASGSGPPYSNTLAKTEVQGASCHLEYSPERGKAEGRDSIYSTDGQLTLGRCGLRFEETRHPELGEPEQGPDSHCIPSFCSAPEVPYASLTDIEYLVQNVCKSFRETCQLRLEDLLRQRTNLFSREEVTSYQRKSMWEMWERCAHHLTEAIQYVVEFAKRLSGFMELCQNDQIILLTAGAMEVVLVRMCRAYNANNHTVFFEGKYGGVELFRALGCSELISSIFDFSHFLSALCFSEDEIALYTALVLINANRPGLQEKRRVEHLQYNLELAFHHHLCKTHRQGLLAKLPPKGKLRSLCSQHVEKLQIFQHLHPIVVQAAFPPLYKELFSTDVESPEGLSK
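Luciferase reporter read in Schneider cells carrying Gal4-RORγ (mouse) and UAS-Photinus luciferase; cells given compound 1 h before 700 uM copper sulfate induction, then incubated 20 h at ambient temperature.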
ELG1 repair inh = qHTS screen for small molecules that inhibit ELG1-dependent DNA repair in human embryonic kidney (HEK293T) cells expressing luciferase-tagged ELG1; hit rate 2.3% among 330,000; HEK293T ELG1-luciferase reporter, luminescence, 16 h; DNA damage induced by 5-fluorouridine; Potency, µM (highest dose often 46.1 µM), for the others: at the highest dose activity change, negative = inhibition, hits mostly inhibitors; also: % is scaled to controls: 0 for no effect and ±100 for the full control effect; nearly all actives have a fitted effect of over 55% in size
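Overnight (16 hr) co-exposure of 2,000 cells/well to 5-fluorouridine and compound at 37 °C preceded detection. Luciferase was quantified via ONE-Glo luminescence; loss of signal denotes inhibition.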
ELG1 FLuc counter = qHTS screen for small molecules that inhibit ELG1-dependent DNA repair: Hit Confirmation in Cell-Based Luciferin Assay. shares compounds with ELG1 repair inh. cell-free firefly luciferase luminescence counter-screen, ViewLux. Potency, µM (titrated, usually from 46.1 µM), without a hit: at the top dose activity change, negative = inhibition, usual class: inhibitors. hit rate 3% among 350; also: % is scaled to controls: 0 for no effect and ±100 for the full control effect
ELG1 Luc conf = HTS assay for small molecules that inhibit ELG1-dependent DNA repair in human embryonic kidney (HEK293T) cells expressing luciferase-tagged ELG1: Hit Confirmation. shares compounds with ELG1 repair inh. HEK293T ELG1-luciferase levels, luminescence; cells co-treated with 5-fluorouridine. Potency, µM (titrated, usually from 46.1 µM), for inactives: top-dose activity change, negative = inhibition, hits mostly inhibitors. hit rate 68% among 670; also: % is scaled to controls: 0 for no effect and ±100 for the full control effect; nearly all actives have a fitted effect of over 55% in size
ELG1-Luc MMS = MMS-stimulated human ELG1 repair inhibition, confirmed; shares compounds with ELG1 repair inh; HEK293T luciferase-tagged ELG1 level, MMS stimulated; Potency, µM (series often up to 46.1 µM), for the others: top-dose activity change, negative = inhibition, actives largely listed as inhibitors; hit rate 53% among 670; AID 624249; also: % is scaled to controls: 0 for no effect and ±100 for the full control effect; nearly all actives have a fitted effect of over 60% in size
ELG1 5FU viab = qHTS screen for small molecules that inhibit ELG1-dependent DNA repair: Hit Confirmation with 5FU Viability. shares compounds with ELG1 repair inh. cell viability with 5-FU, ELG1-dependent repair. Potency, µM (titrated, usually from 46.1 µM), for inactives: at the highest dose activity change, negative = viability loss, usual class: cytotoxic. 670 tested, under 10 active. AID 624250, 2012;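 also: ELG1-luc HEK293T cells cotreated with 5-fluorouridine at 10 µM final; viability measured 16 h after compound addition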
ELG1 MMS viab = qHTS screen for small molecules that inhibit ELG1-dependent DNA repair: Hit Confirmation with MMS Viability; shares compounds with ELG1 repair inh; Cell viability with MMS, ELG1-dependent DNA repair; Potency, µM (doses to about 46.1 µM), without a hit: top-dose activity change, negative = viability loss, hits mostly cytotoxic; hit rate 33% among 670;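 also: ELG1-luc HEK293T cells co-treated with 10 µM MMS; viability read 16 h after compound addition; % is scaled to controls: 0 for no effect and ±100 for the full control effect; nearly all actives have a fitted effect of over 60% in size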
Cell viab unstim = qHTS screen for small molecules that inhibit ELG1-dependent DNA repair: Hit Confirmation with Unstimulated Viability Assay; shares compounds with ELG1 repair inh; cell viability counter-screen, unstimulated, luminescence; Potency, µM (top dose mostly 45.9 µM), for the others: at the top dose activity change, negative = loss of viability, hits mostly cytotoxic; hit rate 8% among 900;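 also: compound exposure lasted 16 hours before reading; % is scaled to controls: 0 for no effect and ±100 for the full control effect; nearly all actives have a fitted effect of over 55% in size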
FLuc biochem = qHTS screen for small molecules that inhibit ELG1-dependent DNA repair: Hit Confirmation in Biochemical Luciferin Assay; shares compounds with ELG1 repair inh; purified firefly luciferase, luminescence counter-screen; Potency, µM (doses to about 57.5 µM), without a hit: at the top dose activity, negative = inhibition, usual class: inhibitors; hit rate 10% among 350; AID 624253, 2012; also: % is scaled to controls: 0 for no effect and ±100 for the full control effect
* hit, by the source's call; ? = inconclusive; . = not tested or not shown. Calls follow the shape of the dose curve; as a rule, active = well fitted curve in the direction sought with a large enough effect; inconclusive = small, poorly fitted or top-dose-only effect, or another doubt; inactive = no such curve, though single readings can be large; an effect the other way counts as inactive or inconclusive. Potency is read from the fitted curve at half-maximal effect.

SMILES	Gal4-VP16 FLuc	SW480 rerep	MCF10A rereplic	RORg inh	ELG1 repair inh	ELG1 FLuc counter	ELG1 Luc conf	ELG1-Luc MMS	ELG1 5FU viab	ELG1 MMS viab	Cell viab unstim	FLuc biochem
C/C(=N\Nc1ccc([N+](=O)[O-])cc1)c1ccc(N)cc1	3%	29%	?	26%	?	.	.	.	.	.	.	.
COc1ccc(CCN2C(=O)CSC2=Nc2ccc(C(C)C)cc2)cc1OC	?	9.2µM*	16µM*	?	4.1µM*	.	25µM*	2.5µM*	?	2µM*	16µM*	.
Cc1cccc(S(=O)(=O)Nc2ccc(-n3c(C)nc4ccccc4c3=O)cc2)c1	.	-4%	8%	.	-15%	.	.	.	.	.	.	.
CCCNc1nc2c(c(=O)n(C)c(=O)n2C)n1Cc1cccc(C)c1	5µM*	11%	5%	-32%	1.3µM*	.	?	6.3µM*	3%	7.9µM*	-18%	.
CN(C(=S)Nc1ccc(SC(F)F)cc1)C(c1ccccc1)c1ccccc1	?	1%	?	?	?	.	.	.	.	.	.	.
O=C(Nc1ccc(F)cc1)N(Cc1cccs1)Cc1cc2cc3c(cc2[nH]c1=O)OCO3	-13%	-10%	?	?	18µM*	?	8.9µM*	28µM*	-6%	?	?	-15%
CCCOC(=O)c1ccc(OCC(O)Cn2c(C)nc3ccccc32)cc1 (configuration not stated)	3.2µM*	-10%	13%	?	1.5µM*	.	?	1.8µM*	-4%	2µM*	?	.
O=C(NNc1ccnc2cc(Cl)ccc12)C1CCCCC1	?	0%	17%	-1%	0.52µM*	-17%	-9%	0.89µM*	-5%	0.71µM*	?	-8%
CCN(CC)Cc1c(O)ccc2c([N+](=O)[O-])c(C)n(-c3ccc(OC)cc3)c12	-11%	3%	7%	27%	2.3µM*	.	4µM*	?	-7%	-9%	-14%	.

Screens deposited in PubChem BioAssay by National Center for Advancing Translational Sciences (NCATS).
